# From PubChem BioAssay (NCATS)
# Records with an inconclusive call do not appear. Entries that show only a call come without a potency. Calls of active or inactive are those of the source. Calls come from the whole dose curve; as a rule, active = well fitted cell-killing curve with a large enough effect; inconclusive = small, poorly fitted or top-dose-only effect; inactive = flat fitted curve, though single readings scatter.
# Assay: Cell Viability - LYMP2-018 (AID 985);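 note: compound exposure lasted 24 hr at 37 °C; nearly all actives have a fitted effect of over 50% in size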
# Details: LYMP2-018 lymphoblastoid cells, viability (qHTS); series mostly up to 92.2 µM
# Text: NIH Chemical Genomics Center [NCGC]
# NIH Molecular Libraries Screening Centers Network [MLSCN]
# National Institutes of Environmental Health Sciences [NIEHS]
# National Toxicology Program [NTP]
# We have developed a 1536-well cell-based assay for quantitative high throughput screening (qHTS) against a number of cell lines to determine in vitro cytotoxicity of small molecules. This particular assay uses a human lymphoblastoid cell line (LYMP2-018) purchased from Coriell Institute for Medical Research.
# NCGC Assay Protocol Summary:
# The CellTiter-Glo luminescent cell viability assay (Promega) is a homogeneous method to measure the number of viable cells in culture. The end point readout of this assay is based on quantitation of intracellular ATP, an indicator of metabolic activity, using the luciferase reaction. Luciferase catalyzes the oxidation of beetle Luciferin to oxyluciferin and light in the presence of ATP. The luminescent signal is proportional to amount of ATP present.
# Using the CellTiter-Glo luminescent cell viability assay, the amount of cellular ATP was measured in the lymphoblastoid cell line with complete culture medium following compound treatment for 24 hours. The assay was performed in opaque white Kalypsys 1536-well plates. In the screen, tetraoctylammonium bromide was used as positive control. Library compounds were measured for their ability to cause acute toxicity in the cell line, as reflected by a decrease in intracellular ATP levels, in a concentration-dependent manner. […] AC50 values were determined from concentration-response data modeled with the standard Hill equation.
# qHTS protocol for CellTiter Glo lymphoblastoid cellular assay
# [Step] [Parameter] [Value] [Description]
# 1. Reagent; 5 uL; 2500 lymphoblastoid cells/well
# 2. Time; 5 hr; 37 C incubation
# 4. Controls; 23 nL; Tetraoctylammonium bromide 6.4pM to 92 uM
# 5. Time; 24 hr; 37 C incubation
# 6. Reagent; 5 uL; CellTiter Glo reagent
# 7. Time; 30 min; Room Temperature
# 8. Detection; Luminescence; Viewlux plate reader
# Keywords: cell viability, cytotoxicity, lymphoblastoid cell line, luminescence, NTPHTS, NTPHTS_NCGC, NIEHS, DSSTox, MLSMR, MLSCN, NIH Roadmap, qHTS, NCGC
# Potency is the fitted concentration of half-maximal effect.
row,SMILES,Potency
1,COc1ccc(C(=O)c2ccccc2)c(O)c1,inactive
2,CCCCC(CC)COC(=O)c1ccc(N(C)C)cc1 (stereo not drawn),inactive
3,NCCNc1cccc2ccccc12,inactive
4,NC(=O)c1ccccc1O,inactive
5,C/C=C/c1ccc(O)c(OC)c1,inactive
6,COc1cc([C@H]2Oc3cc([C@H]4Oc5cc(O)cc(O)c5C(=O)[C@@H]4O)ccc3O[C@@H]2CO)ccc1O,inactive
7,CCOc1ccc(NC(C)=O)cc1,inactive
8,CCOc1ccccc1C(N)=O,inactive
9,OC[C@H]1O[C@@H]2O[C@H]3[C@H](O)[C@@H](O)[C@@H](O[C@H]4[C@H](O)[C@@H](O)[C@@H](O[C@H]5[C@H](O)[C@@H](O)[C@@H](O[C@H]6[C@H](O)[C@@H](O)[C@@H](O[C@H]7[C@H](O)[C@@H](O)[C@@H](O[C@H]8[C@H](O)[C@@H](O)[C@@H](O[C@H]1[C@H](O)[C@H]2O)O[C@@H]8CO)O[C@@H]7CO)O[C@@H]6CO)O[C@@H]5CO)O[C@@H]4CO)O[C@@H]3CO,inactive
10,CCCN(CCC)S(=O)(=O)c1ccc(C(=O)O)cc1,inactive
11,COc1ccc(C(Cl)=C(c2ccc(OC)cc2)c2ccc(OC)cc2)cc1,inactive
12,Oc1c(Cl)cc(Cl)c(Cl)c1Cc1c(O)c(Cl)cc(Cl)c1Cl,25.1 µM (active)
13,O=C(O)c1ccc(S(=O)(=O)N(Cl)Cl)cc1,inactive
